3T3 cytotox: Cytotoxic Profiling in NIH 3T3 Cell Line of Diverse Libraries Using Quantitative High-Throughput Screening | NIH 3T3 viability, CellTiter-Glo ATP luminescence, 48-72 h | Potency, µM (titrated, usually from 96.7 µM), most hits filed as inhibitors | 94,000 compounds, 4.3% hits | AID 1345082, 2018; further: nearly all actives have a fitted effect of over 55% in size
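Luminescent ATP readout (CellTiter-Glo, 10 min RT) after 48 or 72 hr compound exposure of NIH 3T3 cells seeded at 400 cells/well in 1536-well format; quantitative HTS.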
FLuc inh: Firefly luciferase inhibition profiling of diverse chemical library using quantitative high-throughput screening. purified P. pyralis luciferase, luminescence, biochemical. Potency, µM (top dose mostly 115 µM), usual class: inhibitors. 76,000 compounds, 2.5% hits. AID 1347043, 2019; further: nearly all actives have a fitted effect of over 65% in size
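Inhibitors were tested against purified firefly luciferase in a biochemical, low-substrate format (both substrates at 10uM) and luminescence measured with a CCD imager.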
NPR1 antag: Natriuretic polypeptide receptor (hNpr1) antagonism - Primary qHTS; Atrial natriuretic peptide receptor 1 (Homo sapiens), P16066; HEK293 hNpr1 GloSensor cGMP, ANP-stimulated luminescence; Potency, µM (series often up to 46.3 µM), usual class: inhibitors; 76,000 compounds, 1.6% hits; AID 1347048, 2019; calls by dose curve; further: nearly all actives have a fitted effect of over 60% in size
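HEK293 cells stably expressing human Npr1 and cGMP GloSensor pGS-40F, loaded 2 h with 2% GloSensor reagent, given compound 30 min at room temperature. Luminescence read before and 20 min after 0.1 nM hNppA.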
HEK293 tox: Cytotoxic Profiling in HEK 293 Cell Line of Diverse Libraries Using Quantitative High-Throughput Screening; HEK 293 viability, ATP luminescence (CellTiter-Glo), 48-72 h; Potency, µM (series often up to 115 µM), actives largely listed as inhibitors; 94,000 compounds, 6.6% hits; further: nearly all actives have a fitted effect of over 60% in size
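Read-out: CellTiter-Glo ATP luminescence. Cells: HEK 293, 250 cells/well. Exposure: 48 or 72 hr, 37 degree Celsius.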
A number is an active result; 0 = inactive; ? = inconclusive; - = no result shown; ! = not confirmed by another sample. Sampled rows, rich in hits. Any-hit rate of the full collection: about 11%. Unless noted, the call rests on the fitted dose curve; in most records, active means well fitted curve in the direction sought with a large enough effect; inconclusive means small, poorly fitted or top-dose-only effect, or another doubt; inactive means no such curve, though single readings can be large; an effect the other way counts as inactive or inconclusive.

SMILES | 3T3 cytotox | FLuc inh | NPR1 antag | HEK293 tox
COc1ccc(CNC(=O)c2noc(-c3ccc(C)cc3)n2)cc1 | 0 | 0 | 0 | 0
C[S+](=O)([O-])c1cccc(-c2nccc3c(=O)cc(N4CCOCC4)oc23)c1 | ? | 0 | 0 | ?
Cc1ccncc1-c1c(C)nn2c1N(Cc1cccc(OC(F)(F)F)c1)CCC2 | ? | 0 | ? | 32µM
Cn1cc(-c2cnc3[nH]cc(CC(=O)N4CCCC4)c3c2)cn1 | 32µM | 0 | 0 | 0
O=C1CCC(CCC(=O)N2CCCC2c2ccc(F)cc2)(Cc2cccc3ccccc23)N1 (stereo not drawn) | 0 | 0 | 0 | 0
Cc1cc(C)cc(-c2ccc(CN3CCCC3C(=O)NCCc3ccccc3)cc2)c1 (stereo not drawn) | 32µM | - | - | 40µM
Cc1cc(=O)n(CC(=O)Nc2cc(Cl)ccc2C)c(N2CCC(C)CC2)n1 | 35.5µM | 0 | ? | 35.5µM
C[C@@]12CO[C@@H](Cc3ccccc3)O[C@@H]1CC[C@]1(C)C2CC[C@@H](O)[C@H]1CC(=O)NCc1cc(F)cc(F)c1 (stereo partly drawn) | 40µM | 0 | 0 | 40µM
O=C(Cn1ccn2nc(-c3ccc(F)cc3)c(CO)c2c1=O)Nc1ccc2c(c1)OCCO2 | 0 | 0 | 0 | 0
COc1cccc(C(=O)N2CC(Oc3ccccc3-c3nc(-c4ccccc4)no3)C2)c1 | ? | ? | 0 | 20µM
Cn1nccc1CN1CCC2(C1)C(=O)N(CCc1ccccc1)c1ccccc12 (stereo not drawn) | ? | 0 | 0 | 35µM!
Cc1ccc(NC(=O)Nc2cccc(-c3ccc(N4CCOCC4)nn3)c2)cc1F | 0 | ? | 0 | 0
CNC(=O)[C@@H](CC(C)C)N1CCC[C@H]1C(=O)NCCc1ccccn1 | 0 | 0 | 0 | 0
Cc1cccc(-n2cc(CN3CCCC(C)(O)C3)c(-c3cccc(F)c3)n2)c1 (stereo not drawn) | 89µM | 18µM | 0 | ?
Clc1cc(NCCOc2ccccc2)n2nccc2n1 | ? | ? | 0 | ?
COc1cccc(CNC(=O)c2noc(-c3ccc(C)cc3)n2)c1 | 0 | 28µM | 0 | 0
O=C(NCCN[S+](=O)([O-])c1cccc(C(F)(F)F)c1)c1ccc(-c2cncnc2)cc1 | 0 | - | - | 89µM
COCCNC(=O)[C@@H]1CCC[C@@H](NCc2cccnc2)CN(C)C(=O)C1 | 0 | 0 | 0 | 0
COc1ccc(Cl)cc1-c1ccc2c(c1)C(=O)N1CC[C@H](N)C[C@H]1C(=O)N2 | 32µM | 0 | 0 | 25µM
COc1cccc(NC(=O)[C@@H]2C[C@@H](c3cccc(C(F)(F)F)c3)N(C)C2)c1 | 79µM | 0 | 0 | 100µM
O=C(c1ccccc1Cl)N1CCCC2(C1)Nc1cccnc1NC2=NC1CCCC1 (stereo not drawn) | 0 | 0 | 0 | 0
CCN1c2cc(C(=O)NCc3cccc(Br)c3)ccc2C(=O)N2CCCCC21 (stereo not drawn) | ? | 0 | 0 | 32µM
COCCCn1c(C)cnc1C1CCN(C(=O)NCC(=O)OC)C1 (stereo not drawn) | 0 | 0 | 0 | 0
CCN(C1CCOCC1)C1CN(C(=O)c2ccccn2)C1 | 0 | 0 | 0 | 0
O=C(Nc1cnc(-c2cccc(Cl)c2)nc1)c1ccc(F)cc1F | ? | 0 | 0 | ?
SMILES | 3T3 cytotox | FLuc inh | NPR1 antag | HEK293 tox
O=C(c1cc2n(n1)CC(c1ccc(Cl)cc1)OC2)N1CCN(c2ccccc2Cl)CC1 (stereo not drawn) | ? | 0 | 0 | 28µM
COc1ccc(-n2c(=O)c3c(n2Cc2ccccc2)CN(C(=O)c2cccc(O)c2)CC3)cc1 | ? | 0 | 0 | 0
O=C(Cc1ccccn1)NC1CCN(c2nccc(Nc3ccccc3F)n2)CC1 | ? | - | - | 0
O=C(NCc1ccc(F)c(F)c1)c1cn2cc(-c3ccc(C(F)(F)F)cc3)sc2n1 | 45µM | - | - | 56µM
Cc1ccc(C(=O)Nc2ccc3c(N4CCOCC4)ncnc3c2)cc1C | ? | ? | 0 | ?
CCCN1CCC2(CCN(C(=O)c3ccc(C)cc3)CC2)Oc2ccccc21 | ? | 0 | 0 | ?
COc1cccc(C(=O)NC2CCN(Cc3cccc(-c4ccc(SC)cc4)c3)CC2)c1 | 0 | - | - | 0
O=C(NCc1ccc(F)cc1)c1nn(CCOc2ccccc2)c2c1CNCC2 | ? | - | - | 40µM
COc1ccccc1-c1cc2c(nc1-c1ccccc1)nc(C(=O)NCCN(C)C)n2C | 35µM | 0 | ? | ?
COc1cccc(C(=O)NC2CCN(c3ccnc4ccnn34)CC2)c1 | ? | - | - | 35µM
O=C1CCN(C(=O)C2CCCC2)CCCC(c2nc(-c3ccccc3)no2)CCN1 (stereo not drawn) | 0 | 0 | 0 | ?

Screening data as filed in PubChem.
